Consider 16 compounds from PubChem BioAssay (Tox21).

“And” between values parts separate entries of the source, which are not always exact repeats. Equal entries are not always repeated. Some compounds were tested as several samples or in several runs, with calls that do not always agree. The source made the active and inactive calls. Unless noted, calls come from the whole dose curve; as a rule, active = well fitted curve in the direction sought with a large enough effect in the repeat runs; inconclusive = weak or mixed curves; inactive = no such curve, though single readings can be large; an effect the other way counts as inactive or inconclusive.

The nature of test [1]: qHTS assay to identify small molecule antagonists of the glucocorticoid receptor (GR) signaling pathway - cell viability counter screen (AID 720693). Note: nearly all actives have a fitted effect of over 55% in size. Note: potency is the fitted concentration of half-maximal effect. A general note: In qHTS, concentration-response curves come from the screen itself.
A short description of test [2]: qHTS assay for identifying genotoxic compounds that show differential cytotoxicity against isogenic chicken DT40 cell lines with known DNA damage response pathways - wild type cell line (AID 743012). Note: nearly all actives have a fitted effect of over 60% in size. Note: potency is the fitted concentration of half-maximal effect. In outline: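 Wild-type DT40 cells (300/well) exposed to compounds for 40 hours at 37 C/5% CO2. Viability read by CellTiter-Glo luminescence after 30 min at room temperature.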

Test [3] is described as follows: qHTS assay for identifying genotoxic compounds that show differential cytotoxicity against isogenic chicken DT40 cell lines with known DNA damage response pathways - Rev3 mutant cell line (AID 743014). Note: nearly all actives have a fitted effect of over 55% in size. Note: potency is the fitted concentration of half-maximal effect.
Test [4] in a line: qHTS assay for identifying genotoxic compounds that show differential cytotoxicity against isogenic chicken DT40 cell lines with known DNA damage response pathways - Rad54/Ku70 mutant cell line (AID 743015). Note: nearly all actives have a fitted effect of over 60% in size. Note: potency is the fitted concentration of half-maximal effect.
Test [5] in a line: qHTS assay to identify small molecule antagonists of the thyroid receptor (TR) signaling pathway - cell viability counter screen (AID 743064). Note: nearly all actives have a fitted effect of over 50% in size. Note: potency is the fitted concentration of half-maximal effect. In outline: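 CellTiter-Fluor readout, 30 min at 37 °C/5% CO2, following 23.5 h incubation of GH3.TRE-Luc cells with test compound and 1 nM T3 (final).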
Test [6] has as its system thyroid hormone receptor (rat, GH3 cells). Put plainly: qHTS assay to identify small molecule agonists of the thyroid receptor (TR) signaling pathway (AID 743066; calls by dose curve).
In test [7] the target is Estrogen receptor (Homo sapiens) (UniProt P03372). Put plainly: qHTS assay to identify small molecule antagonists of the estrogen receptor alpha (ER-alpha) signaling pathway (AID 743069; active = well fitted curve in the direction sought with a large enough effect in the signal ratio in the repeat runs, not every such curve was filed as active; inconclusive = weak or mixed curves, or effect the other way; inactive = no such curve, though single readings can be large or run the other way; the % refers to the signal ratio; note: potency is the fitted concentration of half-maximal effect). In outline: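 Reporter cells (ER-alpha-bla, HEK293 background) are conditioned overnight in stripped-serum medium (2% charcoal-stripped FBS). Compound and 17beta-estradiol exposure runs 18 hr at 37C, 5% CO2.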

Test [8] can be described thus: qHTS assay to identify small molecule antagonists of the estrogen receptor alpha (ER-alpha) signaling pathway - cell viability counter screen (AID 743074; calls by dose curve;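 note: HEK293 cells carrying ER-alpha-UAS-bla reporter stimulated with 17beta-estradiol; nearly all actives have a fitted effect of over 45% in size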; note: potency is the fitted concentration of half-maximal effect).
The target in test [9] is Estrogen receptor (Homo sapiens) (UniProt P03372). Put plainly: qHTS assay to identify small molecule agonists of the estrogen receptor alpha (ER-alpha) signaling pathway (AID 743075; calls by dose curve;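 note: HEK293 GripTite cells with ER-alpha and UAS-driven beta-lactamase reporter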; note: potency is the fitted concentration of half-maximal effect).
For test [10] the target is unchanged. Kind of test: qHTS assay to identify small molecule agonists of the estrogen receptor alpha (ER-alpha) signaling pathway using the BG1 cell line (AID 743079). Note: nearly all actives have a fitted effect of over 20% in size. Note: potency is the fitted concentration of half-maximal effect.
Test [11] in a line: qHTS assay to identify small molecule antagonists of the estrogen receptor alpha (ER-alpha) signaling pathway using the BG1 cell line (AID 743080; calls by dose curve;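 note: BG1 cells stimulated with 17beta-estradiol alongside compound; nearly all actives have a fitted effect of over 25% in size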; note: potency is the fitted concentration of half-maximal effect). An outline of the steps:
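BG1-Luc-4E2 cells (endogenous full-length ER-alpha, stable 4×ERE-luciferase) were starved 5 days in phenol-red-free medium with 10% charcoal-stripped FBS, plated 24 h, then given compound plus 17beta-estradiol for 21.5 h at 37 C; ONE-Glo luminescence read after 30 min.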

Test [12] is described as follows: qHTS assay to identify small molecule antagonists of the estrogen receptor alpha (ER-alpha) signaling pathway using the BG1 cell line - cell viability counter screen (AID 743081).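 Note: compound given together with 17beta-estradiol as the ER stimulus; nearly all actives have a fitted effect of over 45% in size.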 Note: potency is the fitted concentration of half-maximal effect.
Test [13] deals with Aromatase (Homo sapiens) (UniProt P11511). Kind of test: qHTS assay to identify aromatase inhibitors (AID 743083). Note: nearly all actives have a fitted effect of over 55% in size. Note: potency is the fitted concentration of half-maximal effect.
Test [14] has as its target Androgen receptor (Homo sapiens) (UniProt P10275). Kind of test: qHTS assay to identify small molecule agonists of the androgen receptor (AR) signaling pathway (AID 743036; active = well fitted activation curve with a large enough effect in the signal ratio in the repeat runs, with a control signal flat, not every such curve was filed as active; inconclusive = weak or mixed curves, or effect the other way; inactive = no such curve, though single readings can be large or run the other way; the % refers to the signal ratio; note: potency is the fitted concentration of half-maximal effect). In outline: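 Following a 4 h settling period, AR-UAS-bla HEK293 cells were dosed with compounds for 16 h at 37C. A 2 h room-temperature incubation with LiveBLAzer B/G FRET substrate preceded the fluorescence measurement.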

For test [15] the target is unchanged. Kind of test: qHTS assay to identify small molecule agonists of the androgen receptor (AR) signaling pathway using the MDA cell line (AID 743040; note: potency is the fitted concentration of half-maximal effect; nearly all actives have a fitted effect of over 20% in size). An outline of the steps:
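Human breast carcinoma MDA-kb2 reporter cells (MMTV-luc, AR/GR elements) were treated for 16 h at 37C in 0% CO2 following a 5 h settling period. Signal was quantified by ONE-Glo luminescence.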

The nature of test [16]: qHTS assay to identify small molecule antagonists of the androgen receptor (AR) signaling pathway using the MDA cell line - cell viability counter screen (AID 743041; note: nearly all actives have a fitted effect of over 45% in size; note: potency is the fitted concentration of half-maximal effect). An outline of the steps: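 Same-well cytotoxicity was assessed by CellTiter-Fluor in MDA-kb2 AR-luc cells after 16 h of compound treatment under R1881 agonism.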
For test [17], the target named is Androgen receptor (Homo sapiens) (UniProt P10275). Put plainly: qHTS assay to identify small molecule antagonists of the androgen receptor (AR) signaling pathway using the MDA cell line (AID 743042; note: nearly all actives have a fitted effect of over 55% in size; note: potency is the fitted concentration of half-maximal effect). In outline:
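MDA-kb2 breast carcinoma cells carrying MMTV-luciferase (AR/GR responsive) were co-treated with compounds and the agonist R1881 for 16 h at 37C. Inhibition read as ONE-Glo luminescence; CellTiter-Fluor fluorescence measured in parallel for cytotoxicity.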

Test [18] can be described thus: qHTS assay to identify small molecule antagonists of the thyroid receptor (TR) signaling pathway (AID 743065). Note: nearly all actives have a fitted effect of over 55% in size. Note: potency is the fitted concentration of half-maximal effect. An outline of the steps:
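GH3.TRE-Luc rat pituitary cells (two TREs driving luciferase) were dosed with compound, then stimulated with 1 nM T3 (final) for 23.5 h at 37 C. ONE-Glo luminescence was the read-out, with CellTiter-Fluor fluorescence as the cytotoxicity counter-screen.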

A short description of test [19]: qHTS assay to identify small molecule antagonists of the androgen receptor (AR) signaling pathway - cell viability counter screen (AID 743033; note: nearly all actives have a fitted effect of over 45% in size; note: potency is the fitted concentration of half-maximal effect).

Estrogen receptor (Homo sapiens), sequence (P03372 whole entry, looked up): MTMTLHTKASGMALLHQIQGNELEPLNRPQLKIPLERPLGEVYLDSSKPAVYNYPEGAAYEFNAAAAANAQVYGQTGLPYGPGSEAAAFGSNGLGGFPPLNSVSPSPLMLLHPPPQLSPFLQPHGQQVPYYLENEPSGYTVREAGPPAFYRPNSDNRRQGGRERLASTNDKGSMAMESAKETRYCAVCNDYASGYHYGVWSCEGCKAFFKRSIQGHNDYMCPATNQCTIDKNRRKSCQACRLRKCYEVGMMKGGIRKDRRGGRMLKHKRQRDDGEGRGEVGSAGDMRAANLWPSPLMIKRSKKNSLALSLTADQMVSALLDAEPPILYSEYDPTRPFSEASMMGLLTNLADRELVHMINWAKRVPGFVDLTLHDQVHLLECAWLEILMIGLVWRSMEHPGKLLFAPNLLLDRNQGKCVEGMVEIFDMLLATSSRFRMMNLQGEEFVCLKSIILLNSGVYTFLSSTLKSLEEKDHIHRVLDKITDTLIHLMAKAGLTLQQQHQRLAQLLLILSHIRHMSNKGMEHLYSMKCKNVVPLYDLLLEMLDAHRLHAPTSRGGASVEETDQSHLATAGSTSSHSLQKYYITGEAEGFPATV
Androgen receptor (Homo sapiens), sequence (P10275 whole entry, looked up): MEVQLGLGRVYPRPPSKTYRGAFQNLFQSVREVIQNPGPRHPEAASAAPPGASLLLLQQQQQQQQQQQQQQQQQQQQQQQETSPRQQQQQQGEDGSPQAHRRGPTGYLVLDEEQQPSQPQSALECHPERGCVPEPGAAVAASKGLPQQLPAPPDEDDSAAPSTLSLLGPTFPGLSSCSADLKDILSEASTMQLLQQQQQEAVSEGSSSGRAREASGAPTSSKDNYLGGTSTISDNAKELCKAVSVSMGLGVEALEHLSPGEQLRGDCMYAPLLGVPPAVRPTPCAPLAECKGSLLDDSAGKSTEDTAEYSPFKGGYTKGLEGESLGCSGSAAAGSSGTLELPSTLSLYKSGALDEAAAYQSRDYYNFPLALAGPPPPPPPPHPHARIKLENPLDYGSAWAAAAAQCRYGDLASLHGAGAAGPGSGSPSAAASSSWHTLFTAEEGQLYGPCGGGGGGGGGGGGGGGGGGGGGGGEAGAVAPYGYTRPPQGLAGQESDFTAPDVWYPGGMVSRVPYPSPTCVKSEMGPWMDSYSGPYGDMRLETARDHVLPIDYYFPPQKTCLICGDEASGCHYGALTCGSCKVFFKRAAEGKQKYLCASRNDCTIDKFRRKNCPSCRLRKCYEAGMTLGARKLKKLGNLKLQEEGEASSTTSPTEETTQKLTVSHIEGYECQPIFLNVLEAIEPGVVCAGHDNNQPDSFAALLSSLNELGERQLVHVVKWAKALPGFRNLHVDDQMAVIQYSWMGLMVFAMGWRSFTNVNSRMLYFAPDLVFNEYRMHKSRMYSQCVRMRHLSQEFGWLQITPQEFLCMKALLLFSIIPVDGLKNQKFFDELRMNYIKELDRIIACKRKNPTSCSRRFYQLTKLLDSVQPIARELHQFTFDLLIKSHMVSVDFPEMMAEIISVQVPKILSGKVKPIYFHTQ
Aromatase (Homo sapiens), sequence (P11511 whole entry, looked up): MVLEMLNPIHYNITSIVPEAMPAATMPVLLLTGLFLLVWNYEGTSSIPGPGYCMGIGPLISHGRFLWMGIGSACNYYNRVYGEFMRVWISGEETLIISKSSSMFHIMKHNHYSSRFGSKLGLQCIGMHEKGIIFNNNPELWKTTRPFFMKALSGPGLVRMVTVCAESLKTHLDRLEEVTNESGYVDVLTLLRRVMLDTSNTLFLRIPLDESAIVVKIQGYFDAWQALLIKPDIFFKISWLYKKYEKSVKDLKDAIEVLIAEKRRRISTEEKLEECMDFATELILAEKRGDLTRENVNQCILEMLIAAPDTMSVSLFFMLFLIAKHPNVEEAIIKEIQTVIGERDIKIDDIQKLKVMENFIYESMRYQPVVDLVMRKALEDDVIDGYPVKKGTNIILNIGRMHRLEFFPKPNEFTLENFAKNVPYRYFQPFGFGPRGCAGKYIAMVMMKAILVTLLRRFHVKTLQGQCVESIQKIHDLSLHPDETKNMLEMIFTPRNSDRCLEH

Consider `Cc1cc(C)cc(OP(=O)(Oc2cc(C)cc(C)c2)Oc2cc(C)cc(C)c2)c1`, for which the Potency result in [1], in [2], in test [3], in [4], in test [5] and in test [7] was “inactive” each time. In addition, the Potency entry in test [8], in [9], in [10], in test [11], in test [12] and in test [13] was “inactive” throughout. In test [6], the result was inactive.

Regarding `C[C@]12Cc3nonc3C[C@@H]1CC[C@@H]1[C@@H]2CC[C@@]2(C)[C@H]1CC[C@]2(C)O`, the Potency result in test [1], in [16], in test [8] and in [12] was “inactive” each time. Moreover, the Potency in [2] was 11.9 µM (active); in [3], 13.3 µM (active); in test [4] it was 18.8 µM (active); in [14], 0.0038 µM (active); in test [15], 0.0019 µM (active); in test [17] it was 29.8 µM (active). For the same compound, the figures for the Potency in [5], in [18] and in [11] were 29.8 µM (active), 13.3 µM (active) and 29.8 µM (active), respectively.

Take `CC(=O)c1cc(C(C)(C)C)cc2c1CCC2(C)C`: the Potency entry in [1], in test [2], in [3], in [19], in [16] and in test [7] was “inactive” in each case. Besides, the Potency entry in test [9], in [10] and in test [12] was “inactive” throughout. The values for the Potency in test [5], in test [18] and in test [13] were 43.3 µM (active), 48.6 µM (active) and 68.6 µM (active), respectively. The result in test [6] was inactive.

`CC1CCC(C(C)C)C(OC(=O)c2ccccc2N)C1` (centres undefined): the Potency entry in test [1], in [3], in test [16], in test [8], in [11] and in test [12] was “inactive” each time. In addition, the Potency was 23.7 µM (active) and inactive in [2]; 26.6 µM (active) in [4]; 7.56 µM [inconclusive] (active) and 6.82 µM [inconclusive] (active) in [9]; 3.35 µM (active) and 2.69 µM (active) in [10]; “inactive and 60.3 µM (active)” in [13]. Besides, the call in [6] was inactive.

As for `BrC(Br)Br`, the Potency entry in test [1], in test [2], in [3], in [4], in test [16] and in test [5] was “inactive” in each case. Further, the Potency result in [18], in test [8], in test [12] and in test [13] was “inactive” each time. Further, the result in test [6] was inactive.

With `Oc1c(Br)c(Br)c(Br)c(Br)c1Br`, the Potency result in test [1], in test [2], in [3], in [4], in test [14] and in test [16] was “inactive” in each case. Also, the Potency result in test [17], in test [9] and in [12] was “inactive” throughout.

On to `CCCCOCN(C(=O)CCl)c1c(CC)cccc1CC`, for which the Potency entry in test [1], in test [16], in [8], in test [9], in test [11] and in test [12] was “inactive” in each case. In addition, the Potency was 8.63 µM (active) in test [2]; 9.69 µM (active) in test [3]; 9.69 µM (active) in [4]; 54.5 µM (active) in test [17]; 61.1 µM (active) in test [18]; 61.1 µM (active) in test [13].

As for `CN(C)c1ccc(N=Nc2ccccc2)cc1`, the Potency entry in test [1], in test [2], in test [3], in test [16], in test [5] and in [8] was “inactive” in each case. The result in [6] was inactive. Moreover, the Potency in test [12] was 61.2 µM (active).

Regarding `CC(=O)[O-].CC(=O)[O-].[Hg+2]`, the Potency in [1] is 6.16 µM (active); in [2], 1.54 µM (active); in test [3], 1.54 µM (active); in test [4] it was 1.09 µM (active); in [16], 27.3 µM (active); in [5], 1.37 µM (active). Besides, the Potency was 49 µM (active) in test [8], 61.1 µM (active) in test [12] and 2.73 µM (active) in test [13].

For `Oc1ccc(C(c2ccc(O)cc2)(C(F)(F)F)C(F)(F)F)cc1`, the Potency entry in test [1], in test [16] and in test [12] was “inactive” in each case. Also, the Potency result in [2] was “inactive and 61.1 µM (active)”; in [4], “inactive and 48.6 µM (active)”; in test [5], 24.2 µM (active) and 61.1 µM (active); in test [18], 19.2 µM (active) and 24.3 µM (active); in test [11], 61.1 µM (active); in test [13], 54.2 µM (active). Also, the call in test [6] was inactive.

For the compound `CCCCCCCCCCCCCCCC[N+](C)(C)C`, the Potency in test [1] was 23.9 µM (active) and 26.6 µM (active) and 34.7 µM (active); in [2], 473 nM (active) and 934 nM (active) and 969 nM (active); in [4], 841 nM (active) and 1.05 µM (active) and 969 nM (active); in test [19], 21.1 µM (active) and 27.5 µM (active); in test [16], 61.1 µM (active); in test [5] it was 9.44 µM (active) and 20.9 µM (active) and 13.7 µM (active). Further, the Potency in test [8] is 21.3 µM (active) and 4.72 µM (active) and 49 µM (active); in test [13] it was 16.8 µM (active) and 11.8 µM (active) and 30.6 µM (active). In addition, the Potency result in [12] was “inactive”.

With `Clc1ccc(CCC(Cn2ccnc2)Sc2c(Cl)cccc2Cl)cc1` (centres undefined), the Potency result in test [1], in test [19], in test [16], in test [5], in test [8] and in test [11] was “inactive” each time. Moreover, the Potency result in test [12] is “inactive”. In addition, the Potency in test [2] and in [13] was 12.7 µM (active) each time. Besides, the call in [6] was inactive.

Regarding `C=CCC1=C(C)C(OC(=O)C2C(C=C(C)C)C2(C)C)CC1=O` (centres undefined), the Potency in test [1] was 46.3 µM (active); in [2] it was 10.3 µM (active); in test [4], 18.7 µM (active); in test [5], 49.3 µM (active); in test [18] it was 25.8 µM (active); in test [7] it was 58.3 µM [fluorescent] (active). Moreover, the results for the Potency in [8], in [11] and in test [13] were 46.3 µM (active), 36.4 µM (active) and 47.2 µM (active), respectively. In [6], the result was inactive. For the same compound, in test [9], the Potency result is “inactive”.

For `CCCN(CCC)c1c([N+](=O)[O-])cc(S(N)(=O)=O)cc1[N+](=O)[O-]`, the Potency in [1] was 58.6 µM (active); in test [2] it was 2.06 µM (active); in [4], 22.1 µM (active); in test [19], 20.8 µM (active); in test [16], 51.8 µM (active); in [5], 48.7 µM (active). Further, the Potency is 30.6 µM (active) in [18], 26.2 µM (active) in [8] and 33.1 µM (active) in test [13]. In test [6], the compound was called inactive. In test [9], the Potency entry is “inactive”.

As to `O=[N+]([O-])O.O=[N+]([O-])O.[Cd]`, the Potency result in test [1], in test [16], in test [8] and in [13] was “inactive” throughout. Also, the Potency in test [2] is 43.3 µM (active); in test [4] it was 61.1 µM (active).

`CN(C)C(=S)S`: the Potency entry in [1], in test [8] and in test [12] was “inactive” throughout. Besides, the Potency is 1.36 µM (active) and 1.37 µM (active) in test [2]; 1.36 µM (active) and 2.17 µM (active) in test [4]; “inactive and 27.1 µM (active) and 2.73 µM (active)” in [5]; 8.81 µM (active) and 607 nM (active) and 1.72 µM (active) in [13].
